L3MBTL1 inh = L3MBTL1 (human) inhibition. AlphaScreen L3MBTL1–H3K9me1 peptide binding. Potency, µM (series often up to 57.1 µM), usual class: inhibitors. AID 485360. Q9Y468. actives 0.66% (n = 230,000); also: nearly all actives have a fitted effect of over 60% in size
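L3MBTL1 (50 nM) pre-complexed 30 min with biotinylated H3(1-15)K9me1 peptide (75 nM), then compounds added for 30 min at room temperature; AlphaScreen streptavidin donor/nickel chelate acceptor beads (10 ug/mL final) read after 30 min dark incubation.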
G9a block = inhibitors of human histone lysine methyltransferase G9a | Q96KQ7 | G9a H3K9 monomethylation, AlphaScreen, 2 h | Potency, µM (titrated, usually from 102 µM), hits mostly inhibitors | actives 8.8% (n = 350,000); also: nearly all actives have a fitted effect of over 75% in size
Target sequence (Q96KQ7 913-1193 limits assumed): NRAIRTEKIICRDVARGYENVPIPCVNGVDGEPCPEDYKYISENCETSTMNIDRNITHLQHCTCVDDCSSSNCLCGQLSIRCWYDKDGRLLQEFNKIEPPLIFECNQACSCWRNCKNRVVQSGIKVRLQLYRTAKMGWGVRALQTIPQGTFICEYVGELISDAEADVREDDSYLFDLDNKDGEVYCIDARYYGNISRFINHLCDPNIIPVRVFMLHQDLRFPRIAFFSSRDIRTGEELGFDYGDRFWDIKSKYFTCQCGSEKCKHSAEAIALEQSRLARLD
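AlphaScreen read-out: biotin-H3K9 peptide (500 nM) methylation by 20 nM enzyme with 20 uM SAM, 2 h at room temperature after 15 min compound preincubation; anti-monomethyl H3K9 antibody plus donor/acceptor beads, 10 min dark.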
BAZ2B inh = blocks human BAZ2B | Q9UIF8 | AlphaScreen BAZ2B-H3K14Ac peptide displacement | Potency, µM (highest dose often 114 µM), actives largely listed as inhibitors | actives 4.4% (n = 360,000) | AID 504333; also: nearly all actives have a fitted effect of over 60% in size
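BAZ2B (50 nM) with biotin-H3(5-23)K14Ac peptide (50 nM) in PBS pH 7.4, 0.01% Tween-20, preformed 30 min, then compound 30 min at room temperature; top concentration 110uM. AlphaScreen streptavidin donor/nickel chelate acceptor beads (10 ug/mL final), 20 min dark, signal read.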
JMJD2A Tudor inh = JMJD2A Tudor domain (human) inhibition; O75164; AlphaScreen JMJD2A-Tudor / H3K4me3 peptide binding; Potency, µM (highest dose often 114 µM), actives largely listed as inhibitors; actives 4.4% (n = 390,000); also: nearly all actives have a fitted effect of over 50% in size
HP1b chromo inh = HP1-beta chromodomain-methylated histone interaction inhibition. AlphaScreen HP1-beta / biotin-H3K9me3 peptide binding. actives 0.56% (n = 390,000). P83916. Potency, µM (titrated, usually from 114 µM), most hits filed as inhibitors; also: nearly all actives have a fitted effect of over 70% in size
Target sequence (P83916 whole entry, looked up): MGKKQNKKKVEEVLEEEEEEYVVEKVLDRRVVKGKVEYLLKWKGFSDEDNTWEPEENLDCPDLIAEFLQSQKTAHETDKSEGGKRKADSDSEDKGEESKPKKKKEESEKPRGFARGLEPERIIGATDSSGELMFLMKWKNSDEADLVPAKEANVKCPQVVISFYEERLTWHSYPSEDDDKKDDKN
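Compound inhibition of the preformed complex between 50 nM HP1-beta and 50 nM biotinylated H3K9me3 peptide was read by AlphaScreen. Buffer was PBS pH 7.4 with 0.01% Tween-20. Incubations ran 30 min at room temperature, with 10 ug/mL donor/acceptor beads.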
Sfp PPTase inh = blocks B. subtilis Sfp PPTase activity. Q9F4F7. Biochemical Sfp PPTase activity, qHTS. actives 3.5% (n = 310,000). Potency, µM, hits mostly inhibitors;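 also: the enzyme is Sfp with the accession as filed and its product quenches rhodamine fluorescence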
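With Hepes-Na pH 7.6 buffer containing 10 mM MgCl2, Sfp (15 nM) modified BHQ-2-YbbR (12.5 uM) using rhodamine-CoA (5 uM). Two reads 30 minutes apart at 525/598 nm yielded each well's rate.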
Hits are given with their value; – = inactive; ? = inconclusive; · = not tested or not shown; ! = not active in a repeat; [ ] = dose if it differs, or a comment. Hits are enriched below; roughly 12% of the tested compounds scored in any of these assays. Calls follow the shape of the dose curve; as a rule, active = well fitted curve in the direction sought with a large enough effect; inconclusive = small, poorly fitted or top-dose-only effect, or another doubt; inactive = no such curve, though single readings can be large; an effect the other way counts as inactive or inconclusive.

SMILES	L3MBTL1 inh	G9a block	BAZ2B inh	JMJD2A Tudor inh	HP1b chromo inh	Sfp PPTase inh
COc1cccc(N2CCN(S(=O)(=O)c3ccc4[nH]c5c(c4c3)CCCC5)CC2)c1	·	?	?	?	–	·
COc1ccc(C2(C)CC(C)(C)Nc3ccccc32)cc1 (stereo not drawn)	–[2.29 µM]	–[0.501 µM]	?	50µM	?	–
CC(=O)OCC1(C)CN(c2ccccc2)N(C(=O)c2ccc(C(C)(C)C)cc2)C1=O (stereo not drawn)	·	40µM	–	–	–	–
CCc1cccc(C)c1NC(=O)C1CC(=O)N(C2CCCC2)C1 (stereo not drawn)	–	–[2.33 µM]	–	–	–	·
COc1cc(/C=N/Nc2nc(C)cc(=O)[nH]2)cc(OC)c1O	·	28.2µM	–	–	–	?
CCC(=O)Oc1cc(C(C)(C)C)cc2cc(-c3nc(-c4ccc(OC)cc4OC)no3)c(=O)oc12	·	–	–	–	–	·
COc1ccc(OC)c(C2(O)CSC(=Nc3cccnc3)N2Cc2ccco2)c1 (stereo not drawn)	–[11.4 µM]	–	63µM	–	–	?
S=c1[nH]nc(-c2ccc(Cl)cc2)n1CCCN1CCOCC1	·	40µM	–	10µM	–	–
O=C(Nc1ccc(N2CCOCC2)cc1)Nc1ccc(Cl)c(Cl)c1	·	7.1µM	–	–	–	–
CCOC(=O)c1c(NC(=S)NCc2ccccc2)sc2c1CCN(C(=O)OCC)C2	–	–	–	–	–	–
CCC(C)Sc1nnc(Cc2cc(=O)[nH]c(=O)[nH]2)n1-c1ccc(F)cc1 (stereo not drawn)	·	39.8µM	–	–	–	?
Cc1c(Cl)cccc1N1C(=O)CC(NNC(=O)c2ccc3c(c2)OCO3)C1=O (stereo not drawn)	–	·	·	–	–	·
CCOc1ccc(NC(=O)CN(C)C(=O)c2cccc(S(=O)(=O)N3CCN(C)CC3)c2)cc1OCC	·	·	·	–	–	·
CCC(C)NC(=O)N1c2ccccc2Sc2ccccc21 (stereo not drawn)	–	45µM	–	?	–	–
COc1ccc2cc(C(c3nnnn3CC3CCCO3)N3CCOCC3)c(=O)[nH]c2c1 (stereo not drawn)	–	–	–	–	–	–
COc1ccc(-c2cc(-c3ccc(Cl)cc3)c(C#N)c(SCC(=O)O)n2)cc1	?	?	?	79µM	?	–
COc1ccccc1N(CCC#N)C(=O)CSc1nnc2ccccn12	–	?	–	–	–	·
COc1ccccc1Nc1ncccc1[N+](=O)[O-]	?	8.91µM	31.6µM	44.7µM	?	–
CCCCNC(=O)Cn1c(SCc2cccc(C)c2)nc2ccncc21	·	·	·	–	–	·
CCCCC(CC)CNC(=O)CN(C)S(=O)(=O)c1ccc2c(c1)c(=O)n(C)c(=O)n2C (stereo not drawn)	·	–	–	–	–	·
CC(C)(C)OC(=O)n1cccc1/C=C1\c2ccccc2C(=O)N1c1ccccc1	·	·	·	63µM	–	·
Cc1nn(-c2cccc(Cl)c2)c2nc(-c3ccco3)cc(C(=O)O)c12	·	10µM	?	–	–	28.2µM
COC(=O)C1=C(C)N(Cc2ccccc2)C(=NCC(C)C)N[C@H]1c1cccc(F)c1	–	–[12.7 µM]	?	25µM	–	–
COc1ccccc1OCc1cc(C(=O)N2CCN(C)C(c3ccccc3)C2)no1 (stereo not drawn)	·	?	–	–	–	–
CSc1cccc(NC(=O)Cn2c(=O)n(Cc3ccccc3)c(=O)c3sc4ccccc4c32)c1	·	–	–	–	–	·
SMILES	L3MBTL1 inh	G9a block	BAZ2B inh	JMJD2A Tudor inh	HP1b chromo inh	Sfp PPTase inh
Cc1cc(CNC(=O)COC(=O)Cn2[nH]c(=O)c3ccccc3c2=O)cc(C)c1O	–	–	–	–	–	·
CC(=O)OCC1OC(C#Cc2ccccc2)C=CC1OC(C)=O (stereo not drawn)	·	·	·	·	·	–
COc1ccc(S(=O)(=O)N2CCN(c3ccc(F)cc3)CC2)cc1OC	–	–	?	–	–	–
O=[N+]([O-])c1ccc(Sc2nccn2Cc2ccccc2)c([N+](=O)[O-])c1	–	44.7µM	?	?	–	–
O=C(Nc1nnc(S(=O)(=O)N2CCCCCC2)s1)c1ccccc1F	–	11µM!	10µM!	40µM!	–	–
CCOC(=O)c1ccccc1NC(=O)c1cnn(-c2ccc(OC)cc2)c1C1CCN(C(=O)OC(C)(C)C)CC1	·	–	–	–	–	·
Cc1ccc2c(c1)NC(=O)C(CC(=O)NCCN(C)C)O2 (stereo not drawn)	·	44.7µM	–	–	–	–
CCn1c2ccccc2c2cc(NC(=O)COC(=O)c3ccc(NC(=O)CC#N)cc3)ccc21	32µM	?	?	–	–	·
COc1ccc(-c2cn3nc(N4CCC(C(=O)NCc5cccc(Cl)c5)CC4)sc3n2)cc1	·	–	–	–	–	·
COc1ccc(OCC(=O)Nc2nnc(S(=O)(=O)N3CCCCCC3)s2)cc1	–	–	–	–	–	–
OC(COC(c1ccc(F)cc1)c1ccc(F)cc1)CN1CCc2ccccc2C1 (stereo not drawn)	–	4.5µM	45µM	18µM	?	–
COc1cc(OC)cc(C(=O)n2cnnc2N)c1	·	44.7µM	–	–	–	–
COc1cc(CCNC(C)=O)c(C(=O)/C=C/c2cccc(OC)c2OC)cc1OC	·	·	·	·	·	–
FC(F)(F)c1cccc(OCCN2CCN(Cc3ccccc3)CC2)c1	–	11µM	50µM	0.89µM	?	35µM
CCC(=O)c1ccc(OCc2ccc(C(=O)c3ccccc3)cc2)cc1	–	–[12.7 µM]	–	–	–	–
COc1cccc(NC(=O)CSc2ccc3nnc(-c4ccncc4)n3n2)c1	·	50µM	–	–	–	–
S=C(Nc1ccc(Cl)cc1)c1nc2ccccc2s1	–	?	?	?	?	–
CCOc1ccc(C(=O)NCC(=O)OCC(=O)c2ccc3c(c2)-c2ccccc2C3)cc1	–	71µM	–	–	–	–
CCOc1cc(S(=O)(=O)NCc2ccccc2)ccc1Br	–[11.4 µM]	–	–	–	–	–
CC(=O)C1=C(O)C(=O)N(Cc2ccco2)C1c1cccc(F)c1 (stereo not drawn)	·	–	–	–	–	–
S=c1[nH]c(-c2ccccc2)cn1/N=C/c1cccs1	–	·	–	3.2µM	–	?
CCOCCCNc1nc(=S)[nH]c2cc(OC)c(OC)cc12	–	35µM	?	?	–	–
Cc1cc(O)c(N=Cc2cc3c(cc2[N+](=O)[O-])OCO3)cc1C	·	·	·	3.5µM	–	·
O=[N+]([O-])c1ccc(-c2csc(N3CCCCCC3)n2)cc1	–	?	–	–	–	–
CSc1nc(-c2ccco2)nn1C(=O)c1cccs1	·	–	–	–	–	?
O=C(N=Nc1c(O)[nH]c2ccccc12)c1cc(-c2cccs2)[nH]n1	·	·	50.1µM	–	–	–
